Source: PubChem BioAssay
Entries with a potency or affinity are not part of this list. Results filed as inconclusive are left out. The source made the active and inactive calls. Unless noted, how the calls were made is not given here.

Assays:
[1] = PAX8 transcriptional activity inhibition in RMG-I – RMG-I cells, luciferase, cherry-pick, dose response (AID 687027;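 active means every replicate test run called active, with the signal dropping as expected and potency within twice the top valid dose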); details: RMG-I TPO-Luc reporter, SteadyGlo luminescence, 24 h; series mostly up to 35 µM
[2] = RMG-1 ovarian cancer cell viability loss – cherry-pick, dose response (AID 687029;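 active means signal drop whose fitted half-maximal concentration is at most twice the top valid dose, in every test run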;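 further: cells exposed to compound for 96 hours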); details: RMG-1 viability, CellTiterGlo ATP luminescence, 96 h; series mostly up to 35 µM
[3] = IOSE-T80 viability loss, PAX8-independent line – cell-based, cherry-pick, selectivity assay for PAX8 inhibitor project, dose response (AID 687032;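 active means fitted half-maximal concentration for viability loss no higher than twice the top valid dose, in every repeat run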;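 further: cells exposed to compound for 96 h before reading; 0% = neutral control wells and -100% = 2 µM mitoxantrone kill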); details: CellTiterGlo ATP luminescence, 96 h; series mostly up to 35 µM
[4] = CMV-driven luciferase expression suppression in HEK293 – cell-based, luminescence, dry powder, counter-screen for Pax8 inhibitor project, dose response (AID 743020;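 active means signal-lowering compounds whose fitted half-maximal concentration is at or below twice the top tested dose in every run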;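 further: HEK293 cells stably expressing the CMV luciferase reporter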); details: HEK293 CMV-luciferase reporter, SteadyGlo luminescence, 24 h; series mostly up to 35 µM
[5] = general cell-killing toxicity readout – plate reader, dry powder samples, cytotoxicity control for PAX8 inhibitor project, dose response (AID 743021); details: cell line, non-specific cytotoxicity counter-screen; series mostly up to 35 µM
[6] = IGROV1 cell killing – plate reader, dry powder samples, PAX8 inhibitor project, dose response (AID 743043); details: IGROV1 ovarian cancer cell cytotoxicity; series mostly up to 35 µM;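 further: more negative means fewer viable cells or more cytotoxicity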
[7] = OVCAR-3 cell viability loss – plate reader, dry powder samples, PAX8 inhibitor project, dose response (AID 743044); details: NIH:OVCAR-3 ovarian cancer cell viability; max activity: at 35 µM, stronger effect = lower value unless noted; series mostly up to 50 µM
[8] = toxicity toward immortalized ovarian surface epithelium – cell-based, plate reader, dry powder samples, cytotoxicity control for PAX8 inhibitor project, dose response (AID 743045); details: IOSE-T80 ovarian epithelial cells; series mostly up to 35 µM;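 further: 0% = neutral control median and -100% = positive control median; more negative values mean more cell killing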
[9] = OVCAR8 cell viability loss – plate reader, dry powder samples, PAX8 project, dose response (AID 743197); details: series mostly up to 35 µM
[10] = A2780 cell killing – plate reader, dry powder samples, cytotoxicity control, dose response (AID 743046); details: A2780 ovarian cancer cytotoxicity; series mostly up to 35 µM;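 further: 0% = neutral control wells and -100% = cytotoxic reference compound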

Measured: max activity

COc1ccc(-c2cn(CC[C@H]3CC[C@@H](NC(=O)Cc4ccccn4)[C@H](CO)O3)nn2)cc1
inactive: [1] | [2] | [3] | [4] | [5] | [6] | [7] 35.1% [at 2.1 µM, stronger effect = lower value] | [8] | [9]

CC=Cc1ccc2n(c1=O)C[C@H]1[C@H](CO)[C@@H](C(=O)NC3CCC3)N(CC)[C@@H]21 (mixture of isomers)
inactive: [1] | [2] | [3] | [4] | [5] | [6] | [7] 9.45% | [8] | [10] | [9]

O=C(C[C@H]1C[C@@H]2c3cc(NC(=O)C4CCOCC4)ccc3O[C@@H]2[C@@H](CO)O1)NCc1ccc(Oc2ccccc2)cc1
inactive: [1] | [2] | [3] | [4] | [6] | [7] -14.4% [at 4.2 µM, stronger effect = lower value] | [8] | [10] | [9]

CN1[C@@H]2Cn3c(ccc(-c4ccccc4)c3=O)[C@H]1[C@@H](C(=O)NC1CCCCC1)[C@@H]2CO
inactive: [1] | [2] | [3] | [4] | [5] | [6] | [7] -24.4% | [8] | [10] | [9]

O=C(Cc1ccccn1)N[C@@H]1CC[C@@H](CCn2cc(-c3ccccc3)nn2)O[C@H]1CO
inactive: [1] | [2] | [3] | [4] | [5] | [6] | [7] 6.29% | [8] | [10] | [9]

COc1cccc(-c2ccc(C3[C@@H]4CN(Cc5cccc(F)c5)C[C@H]3N4)cc2)c1 (some centres undefined)
not listed: [6] | [7] | [8]
inactive: all other assays above

C[C@H]1CCCCO[C@@H](CN(C)Cc2ccc(C(=O)O)cc2)[C@@H](C)CN([C@@H](C)CO)C(=O)c2cc(NS(=O)(=O)c3ccc(Cl)cc3)ccc2O1
inactive: [1] | [2] | [3] | [4] | [5] | [6] | [7] 4.48% | [8] | [10] | [9]

c1ccc(COc2ccc(OCCN3CCCCC3)cc2)cc1
inactive: [1] | [2] | [3] | [4] | [5]

C[C@@H]1CN([C@H](C)CO)C(=O)c2cc(NC(=O)Cc3ccccc3)ccc2O[C@@H](C)CCCCO[C@H]1CN(C)Cc1ccc(Cl)c(Cl)c1
not listed: [7] | [9]
inactive: all other assays above

Cc1ccc(-c2ccc([C@@H]3[C@@H]4CN(Cc5ccccc5F)C[C@H]3N4)cc2)cc1
inactive: [1] | [2] | [3] | [4] | [7] -28% | [8] | [9]

O=C(Cc1ccccn1)N[C@H]1CC[C@H](CCn2cc(-c3ccccc3)nn2)O[C@@H]1CO
inactive: [1] | [2] | [3] | [4] | [5] | [6] | [7] -16.8% [at 16 µM, stronger effect = lower value] | [8] | [10] | [9]

COc1ccc(NC(=O)N2CCCCN3[C@@H](CO)[C@@H](c4ccc(C5=CCCC5)cc4)[C@@H]3C2)cc1
not listed: [7] | [9] | [10]
inactive: all other assays above

O=C(C[C@@H]1C[C@@H]2c3cc(NC(=O)Nc4ccccc4F)ccc3O[C@@H]2[C@H](CO)O1)NCc1ccc(Oc2ccccc2)cc1
inactive: [1] | [2] | [3] | [4] | [5] | [6] | [7] 14% [at 0.5 µM, stronger effect = lower value] | [8] | [10] | [9]

C[C@H](O)C#Cc1ccc([C@@H]2[C@@H](CO)N3CCCCN(S(=O)(=O)c4ccccc4)C[C@H]23)cc1
inactive: [1] | [2] | [3] | [4] | [5] | [6] | [7] 11.5% [at 0.26 µM, stronger effect = lower value] | [8] | [10] | [9]

C[C@H](O)C#Cc1ccc2c(c1)O[C@@H](CN(C)Cc1ccc(-c3ccccc3)cc1)[C@H](C)CN([C@@H](C)CO)S2(=O)=O
inactive: [1] | [2] | [3] | [4] | [5] | [6] | [7] -13.7% | [8] | [9]

CCOc1ccc(C(=O)Nc2ccc(Cc3ccncc3)cc2)cc1Br
inactive: [1] | [2] | [3] | [4] | [5]

C[C@@H]1CN([C@@H](C)CO)C(=O)c2cc(NC(=O)Nc3ccccc3)ccc2O[C@@H](C)CCCCO[C@H]1CN(C)Cc1ccc(Cl)c(Cl)c1
inactive: [1] | [2] | [3] | [4] | [5] | [6] | [7] -10.5% [at 8 µM, stronger effect = lower value] | [8] | [9]

O=C(Cc1ccccn1)NCC[C@@H]1CC[C@H](NC(=O)Nc2ccc(C(F)(F)F)cc2)[C@@H](CO)O1
inactive: [1] | [2] | [3] | [4] | [5] | [6] | [7] -10.6% [at 16 µM, stronger effect = lower value] | [8] | [10] | [9]

COc1ccc2c3c([nH]c2c1)[C@@H](CO)N(C(=O)C1CC1)CC31CN(Cc2nccs2)C1
inactive: [1] | [2] | [3] | [4] | [5] | [6] | [7] 23.4% [at 4.2 µM, stronger effect = lower value] | [8] | [10] | [9]

C[C@H]1CN([C@@H](C)CO)C(=O)c2cccc(NC(=O)Nc3ccc(C(F)(F)F)cc3)c2O[C@H]1CN(C)C(=O)NC1CCCCC1
inactive: [1] | [2] | [3] | [4] | [5] | [6] | [7] -14.7% [at 8 µM, stronger effect = lower value] | [8]

COc1ccc(-c2cn(CC[C@@H]3CC[C@H](NC(=O)Cc4ccccn4)[C@H](CO)O3)nn2)cc1
inactive: [1] | [2] | [3] | [4] | [5] | [6] | [7] 27.6% [at 1 µM, stronger effect = lower value] | [8] | [9]

C[C@H]1CCCCO[C@H](CN(C)Cc2ccccc2)[C@@H](C)CN([C@@H](C)CO)C(=O)c2cc(NC(=O)Nc3ccc(C(F)(F)F)cc3)ccc2O1
not listed: [6] | [7] | [9]
inactive: all other assays above

C[C@@H]1CCCCO[C@H](CN(C)C)[C@H](C)CN([C@@H](C)CO)C(=O)c2cc(NS(=O)(=O)c3ccc(Cl)cc3)ccc2O1
inactive: [1] | [2] | [3] | [4] | [6] | [7] 34.9% [at 0.26 µM, stronger effect = lower value] | [8] | [10] | [9]

COc1ccc(-c2cn(CC[C@H]3CC[C@@H](NC(=O)Cc4ccccn4)[C@@H](CO)O3)nn2)cc1
inactive: [1] | [2] | [3] | [4] | [5] | [6] | [7] -22.3% [at 4.2 µM, stronger effect = lower value] | [8]

COc1ccccc1NC(=O)N1CCCCN2[C@H](CO)[C@H](c3ccc(-c4ccc(C)cc4)cc3)[C@H]2C1
inactive: [1] | [2] | [3] | [4] | [5] | [6] | [7] 15.5% [at 1 µM, stronger effect = lower value] | [8] | [10] | [9]

CO[C@@H]1CN(C)C(=O)c2cc(NC(=O)c3ccccc3F)ccc2OC[C@@H](C)N(CC2CC2)C[C@@H]1C
inactive: [1] | [2] | [3] | [4] | [5] | [6] | [7] 9.58% [at 0.5 µM, stronger effect = lower value] | [8] | [10] | [9]

C[C@@H]1CCCCO[C@@H](CN(C)CC2CCCCC2)[C@H](C)CN([C@H](C)CO)C(=O)c2cc(NC(=O)Nc3ccccc3)ccc2O1
inactive: [1] | [2] | [3] | [4] | [5] | [6] | [7] -37.2% [at 4.2 µM, stronger effect = lower value] | [8] | [9]

COc1ccc(-c2cn(CC[C@H]3CC[C@H](NC(=O)Cc4ccccn4)[C@@H](CO)O3)nn2)cc1
inactive: [1] | [2] | [3] | [4] | [5] | [6] | [7] -17.4% | [8] | [10] | [9]

C[C@H]1CN([C@@H](C)CO)C(=O)c2cccc(NC(=O)Nc3cccc4ccccc34)c2O[C@H]1CN(C)CC1CC1
inactive: [1] | [2] | [3] | [4] | [5] | [6] | [7] -29.9% | [8] | [10] | [9]

COc1ccc(-c2ccc3c(c2)[C@H]2[C@H](CCN2C(=O)Cc2cccnc2)[C@H](CO)N3C)cc1
inactive: [1] | [2] | [3] | [4] | [5] | [6] | [7] 35.5% [at 0.26 µM, stronger effect = lower value] | [8] | [10]

Fc1cccc(CN2C[C@@H]3N[C@H](C2)C3c2ccc(-c3ccccc3)cc2)c1 (some centres undefined)
inactive: [1] | [2] | [3] | [4] | [5] | [8]

O=C(NC1CCCCC1)C(c1ccc(F)cc1)N(Cc1ccco1)C(=O)CN1C(=O)c2ccccc2S1(=O)=O (centres undefined)
inactive: [1] | [2] | [3] | [4] | [5]

CCOC(=O)C1(Cc2ccc(OC)cc2)CCN(C(=O)CN2CCCCC2=O)CC1
inactive: [1] | [2] | [3] | [5]
